Laboratory results reported in PubChem BioAssay (Tox21).
Values joined by “and” are separate entries in the source; they are usually repeats but may differ in a detail not shown here. Identical values can stand only once. Active and inactive are the calls of the source. Unless noted, calls come from the whole dose curve; as a rule, active = well fitted curve in the direction sought with a large enough effect in the repeat runs; inconclusive = weak or mixed curves; inactive = no such curve, though single readings can be large; an effect the other way counts as inactive or inconclusive.

Experiments:
[1] = qHTS assay to identify small molecule antagonists of the glucocorticoid receptor (GR) signaling pathway - cell viability counter screen (AID 720693); note: nearly all actives have a fitted effect of over 55% in size; note: potency is the fitted concentration of half-maximal effect
[2] = qHTS assay for identifying genotoxic compounds that show differential cytotoxicity against isogenic chicken DT40 cell lines with known DNA damage response pathways - wild type cell line (AID 743012); note: nearly all actives have a fitted effect of over 60% in size; note: potency is the fitted concentration of half-maximal effect
In short: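 Endpoint: CellTiter-Glo luminescence, 30 min RT. Cells: wild type DT40, 300/well. Exposure: compounds in DMSO, 40 h, 37 C/5% CO2, after ~0.5 h pre-incubation.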

[3] = qHTS assay for identifying genotoxic compounds that show differential cytotoxicity against isogenic chicken DT40 cell lines with known DNA damage response pathways - Rad54/Ku70 mutant cell line (AID 743015); note: nearly all actives have a fitted effect of over 60% in size
[4] = qHTS assay to identify small molecule antagonists of the androgen receptor (AR) signaling pathway - cell viability counter screen (AID 743033; note: nearly all actives have a fitted effect of over 45% in size)
[5] = biological target: Androgen receptor (Homo sapiens) (UniProt P10275); assay: qHTS assay to identify small molecule antagonists of the androgen receptor (AR) signaling pathway (AID 743035; active = well fitted inhibition curve with a large enough effect in the signal ratio in the repeat runs, not every such curve was filed as active; inconclusive = weak or mixed curves, or effect the other way; inactive = no such curve, though single readings can be large or run the other way; the % refers to the signal ratio; note: potency is the fitted concentration of half-maximal effect)
Sequence of Androgen receptor (Homo sapiens) (P10275 whole entry, looked up): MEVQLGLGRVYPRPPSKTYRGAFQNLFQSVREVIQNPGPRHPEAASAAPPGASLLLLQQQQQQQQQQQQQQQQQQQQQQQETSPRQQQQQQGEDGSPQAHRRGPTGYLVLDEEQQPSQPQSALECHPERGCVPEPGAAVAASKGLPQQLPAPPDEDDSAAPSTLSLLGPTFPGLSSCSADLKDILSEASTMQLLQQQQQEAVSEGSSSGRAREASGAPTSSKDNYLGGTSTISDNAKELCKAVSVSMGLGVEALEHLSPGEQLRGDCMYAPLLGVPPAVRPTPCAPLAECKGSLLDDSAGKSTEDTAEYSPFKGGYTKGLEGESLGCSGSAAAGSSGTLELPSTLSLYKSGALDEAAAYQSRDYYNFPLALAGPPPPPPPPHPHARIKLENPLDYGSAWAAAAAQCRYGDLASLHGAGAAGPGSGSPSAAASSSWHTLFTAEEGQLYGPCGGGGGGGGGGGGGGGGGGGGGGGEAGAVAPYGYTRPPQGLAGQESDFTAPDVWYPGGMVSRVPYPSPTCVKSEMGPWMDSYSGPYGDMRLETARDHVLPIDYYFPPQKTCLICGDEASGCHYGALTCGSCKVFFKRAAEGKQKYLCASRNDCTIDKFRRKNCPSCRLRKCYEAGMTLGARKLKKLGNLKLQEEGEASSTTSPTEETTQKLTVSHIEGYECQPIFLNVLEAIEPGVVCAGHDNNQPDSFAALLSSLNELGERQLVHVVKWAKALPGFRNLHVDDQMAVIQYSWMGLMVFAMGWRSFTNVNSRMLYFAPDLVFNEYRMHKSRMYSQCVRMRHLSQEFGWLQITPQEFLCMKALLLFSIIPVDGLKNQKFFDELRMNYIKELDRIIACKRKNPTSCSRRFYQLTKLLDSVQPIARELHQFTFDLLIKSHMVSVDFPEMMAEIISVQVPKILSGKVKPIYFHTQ
In short: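 R1881 agonist challenge of a HEK293 UAS-beta-lactamase AR reporter line in the presence of compound (16 h, 37C); signal taken as FRET fluorescence after 2 h with LiveBLAzer B/G substrate at room temperature.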

[6] = biological target: Androgen receptor (Homo sapiens) (UniProt P10275); assay: qHTS assay to identify small molecule agonists of the androgen receptor (AR) signaling pathway (AID 743036; active = well fitted activation curve with a large enough effect in the signal ratio in the repeat runs, with a control signal flat, not every such curve was filed as active; inconclusive = weak or mixed curves, or effect the other way; inactive = no such curve, though single readings can be large or run the other way; the % refers to the signal ratio)
In short: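 AR-bla HEK293 cells, 2,000/well; 4 h preincubation 37C/5% CO2; compound (DMSO) 16 h at 37C; LiveBLAzer B/G FRET substrate 2 h RT; fluorescence intensity read-out.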

[7] = biological target: Androgen receptor (Homo sapiens) (UniProt P10275); assay: qHTS assay to identify small molecule agonists of the androgen receptor (AR) signaling pathway using the MDA cell line (AID 743040; note: nearly all actives have a fitted effect of over 20% in size; note: potency is the fitted concentration of half-maximal effect)
In short: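 Testing was done with the MDA-kb2 AR-luc line, a human breast carcinoma stably transfected with MMTV-luciferase containing AR and GR response elements. Cells were exposed 16 h at 37C before ONE-Glo luminescence detection.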

[8] = qHTS assay to identify small molecule antagonists of the androgen receptor (AR) signaling pathway using the MDA cell line - cell viability counter screen (AID 743041; note: nearly all actives have a fitted effect of over 45% in size)
In short: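 Compound exposure lasted 16 h at 37C in MDA-kb2 AR-luc cells stimulated with R1881. Protease-based CellTiter-Fluor reagent was applied for the final 30 min and fluorescence measured.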

[9] = biological target: Androgen receptor (Homo sapiens) (UniProt P10275); assay: qHTS assay to identify small molecule antagonists of the androgen receptor (AR) signaling pathway using the MDA cell line (AID 743042; note: nearly all actives have a fitted effect of over 55% in size)
In short: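 MDA-kb2 breast carcinoma cells carrying MMTV-luciferase (AR/GR responsive) were co-treated with compounds and the agonist R1881 for 16 h at 37C. Inhibition read as ONE-Glo luminescence; CellTiter-Fluor fluorescence measured in parallel for cytotoxicity.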

[10] = qHTS assay to identify small molecule antagonists of the thyroid receptor (TR) signaling pathway (AID 743065); note: nearly all actives have a fitted effect of over 55% in size; note: potency is the fitted concentration of half-maximal effect
In short: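 GH3.TRE-Luc rat pituitary cells (two TREs driving luciferase) were dosed with compound, then stimulated with 1 nM T3 (final) for 23.5 h at 37 C. ONE-Glo luminescence was the read-out, with CellTiter-Fluor fluorescence as the cytotoxicity counter-screen.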

[11] = system: thyroid hormone receptor (rat, GH3 cells); assay: qHTS assay to identify small molecule agonists of the thyroid receptor (TR) signaling pathway (AID 743066; calls by dose curve; note: potency is the fitted concentration of half-maximal effect)
[12] = qHTS assay to identify small molecule antagonists of the estrogen receptor alpha (ER-alpha) signaling pathway - cell viability counter screen (AID 743074; calls by dose curve; note: nearly all actives have a fitted effect of over 45% in size)
[13] = biological target: Estrogen receptor (Homo sapiens) (UniProt P03372); assay: qHTS assay to identify small molecule agonists of the estrogen receptor alpha (ER-alpha) signaling pathway using the BG1 cell line (AID 743079); settings: BG1Luc4E2 cells, ERE-luciferase agonist, 22 h; activation: at 70.3 µM (top of the series); note: nearly all actives have a fitted effect of over 20% in size; note: potency is the fitted concentration of half-maximal effect
Sequence of Estrogen receptor (Homo sapiens) (P03372 whole entry, looked up): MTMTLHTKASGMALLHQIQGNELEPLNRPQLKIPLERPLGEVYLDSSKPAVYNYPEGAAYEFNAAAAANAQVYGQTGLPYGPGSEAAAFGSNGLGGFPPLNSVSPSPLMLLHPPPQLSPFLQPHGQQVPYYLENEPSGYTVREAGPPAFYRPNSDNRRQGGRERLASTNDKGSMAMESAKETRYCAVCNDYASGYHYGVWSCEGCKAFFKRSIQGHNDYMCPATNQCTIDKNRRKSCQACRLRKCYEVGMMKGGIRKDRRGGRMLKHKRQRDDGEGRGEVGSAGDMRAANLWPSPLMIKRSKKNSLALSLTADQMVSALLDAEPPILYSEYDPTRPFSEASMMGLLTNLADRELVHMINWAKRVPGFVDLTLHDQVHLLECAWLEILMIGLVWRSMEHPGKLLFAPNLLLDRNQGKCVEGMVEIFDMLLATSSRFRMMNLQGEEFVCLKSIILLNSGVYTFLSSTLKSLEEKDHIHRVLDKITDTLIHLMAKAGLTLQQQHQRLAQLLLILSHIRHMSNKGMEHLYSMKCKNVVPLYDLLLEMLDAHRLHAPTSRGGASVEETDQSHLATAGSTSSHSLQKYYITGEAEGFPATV

[14] = qHTS assay to identify small molecule antagonists of the estrogen receptor alpha (ER-alpha) signaling pathway using the BG1 cell line - cell viability counter screen (AID 743081);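 note: compound given together with 17beta-estradiol as the ER stimulus; nearly all actives have a fitted effect of over 45% in size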; note: potency is the fitted concentration of half-maximal effect
Aromatase (Homo sapiens) = Aromatase (Homo sapiens) (UniProt P11511); assay: qHTS assay to identify aromatase inhibitors (AID 743083); note: nearly all actives have a fitted effect of over 55% in size; note: potency is the fitted concentration of half-maximal effect
Sequence of Aromatase (Homo sapiens) (P11511 whole entry, looked up): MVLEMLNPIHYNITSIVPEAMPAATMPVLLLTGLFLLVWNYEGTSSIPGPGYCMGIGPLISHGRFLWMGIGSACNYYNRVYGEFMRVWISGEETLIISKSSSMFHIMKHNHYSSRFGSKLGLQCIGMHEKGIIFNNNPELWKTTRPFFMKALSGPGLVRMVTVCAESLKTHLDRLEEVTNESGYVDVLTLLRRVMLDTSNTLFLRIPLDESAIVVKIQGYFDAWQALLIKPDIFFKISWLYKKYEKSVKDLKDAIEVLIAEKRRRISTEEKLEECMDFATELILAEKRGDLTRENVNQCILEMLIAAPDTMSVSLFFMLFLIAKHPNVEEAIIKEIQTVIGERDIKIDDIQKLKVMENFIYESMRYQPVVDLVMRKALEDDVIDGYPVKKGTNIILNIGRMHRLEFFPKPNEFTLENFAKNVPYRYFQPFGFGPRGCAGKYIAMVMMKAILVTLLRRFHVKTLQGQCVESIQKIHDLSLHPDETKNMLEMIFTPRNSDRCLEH

[15] = qHTS assay for identifying genotoxic compounds that show differential cytotoxicity against isogenic chicken DT40 cell lines with known DNA damage response pathways - Rev3 mutant cell line (AID 743014); note: nearly all actives have a fitted effect of over 55% in size; note: potency is the fitted concentration of half-maximal effect
[16] = qHTS assay to identify small molecule antagonists of the thyroid receptor (TR) signaling pathway - cell viability counter screen (AID 743064); note: nearly all actives have a fitted effect of over 50% in size; note: potency is the fitted concentration of half-maximal effect
In short: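 GH3.TRE-Luc cells, 4 h pre-plating; cpd + T3 1 nM final; 37 °C 23.5 h; CellTiter-Fluor 30 min; fluorescence read.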

[17] = biological target: Estrogen receptor (Homo sapiens) (UniProt P03372); assay: qHTS assay to identify small molecule antagonists of the estrogen receptor alpha (ER-alpha) signaling pathway (AID 743069; active = well fitted curve in the direction sought with a large enough effect in the signal ratio in the repeat runs, not every such curve was filed as active; inconclusive = weak or mixed curves, or effect the other way; inactive = no such curve, though single readings can be large or run the other way; the % refers to the signal ratio; note: potency is the fitted concentration of half-maximal effect)
In short: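 In this cell-based reporter format, GripTite HEK293 cells harbouring ER-alpha-UAS-bla were grown overnight with 2% charcoal-stripped FBS, dosed with DMSO-dissolved compounds, then challenged with 17beta-estradiol. After 18 hr at 37C, beta-lactamase activity was detected by FRET fluorescence.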

[18] = biological target: Estrogen receptor (Homo sapiens) (UniProt P03372); assay: qHTS assay to identify small molecule agonists of the estrogen receptor alpha (ER-alpha) signaling pathway (AID 743075; calls by dose curve; note: potency is the fitted concentration of half-maximal effect)
[19] = qHTS assay to identify small molecule antagonists of the estrogen receptor alpha (ER-alpha) signaling pathway using the BG1 cell line (AID 743080; calls by dose curve;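 note: BG1 cells stimulated with 17beta-estradiol alongside compound; nearly all actives have a fitted effect of over 25% in size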)
In short: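 Seeding, 24 h rest, compound transfer from DMSO, 17beta-estradiol addition, 21.5 h incubation, CellTiter-Fluor (30 min, 37 C), then ONE-Glo (30 min, room temperature): this sequence was run on BG1-Luc-4E2 reporter cells.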

Measured: Potency

CC(=O)O[C@]1(C(C)=O)CC[C@H]2[C@@H]3CCC4=CC(=O)CC[C@]4(C)[C@@]3(F)[C@@H](O)C[C@@]21C
active: [5] 8.49 µM | [7] 0.0531 µM | [13] 2.66 µM
not listed: [15] | [16] | [17] | [18] | [19]
inactive: all other assays above

CCN(CC)CCOc1ccc2nc(N(C)C)sc2c1
active: [2] 1.19 µM | [15] 1.68 µM | [13] 26.6 µM
not listed: [3] | [5] | [6] | [7] | [9] | [19]
inactive: all other assays above

CC(=O)[C@]1(O)Cc2c(O)c3c(c(O)c2[C@@H](O[C@H]2C[C@H](N)[C@H](O)[C@H](C)O2)C1)C(=O)c1c(O)cccc1C3=O
active: [1] 3.01 µM | [2] 18.8 nM and 21.1 nM | [15] 0.0188 µM | [16] 150 nM and 188 nM | [10] 0.119 µM | [17] 10.7 µM [inconclusive] | [18] 3.38 µM [inconclusive] and 6.01 µM [inconclusive] | [14] 18.8 µM and 23.7 µM | Aromatase (Homo sapiens) 3.35 µM
inactive: [12]

CNC(C)CCC=C(C)C (configuration not stated)
active: [2] 23.7 µM | [15] 29.8 µM
inactive: [1] | [4] | [8] | [11] | [14] | Aromatase (Homo sapiens)

C=CCCCCCCCCC(=O)OC
not listed: [3] | [4] | [5] | [6] | [7] | [9]
inactive: all other assays above

COC(=O)C1=C(C#N)NC(C)=C(C(=O)OC(C)C)C1c1cccc([N+](=O)[O-])c1 (configuration not stated)
inactive: [1] | [4] | [8] | [12] | [18] | [13] | [19] | [14]
active: [2] 13.3 µM | [15] 23.7 µM | Aromatase (Homo sapiens) 29.8 µM

COc1cc(C[C@@H]2NCCc3cc(O)c(O)cc32)cc(OC)c1OC
not listed: [3] | [5] | [6] | [7] | [9] | [14]
inactive: all other assays above

COc1ccc2c(c1)N(C[C@H](C)CN(C)C)c1ccccc1S2
active: [2] 11.4 µM | [15] 11.4 µM | [16] 4.52 µM | [10] 10.1 µM
inactive: [1] | [8] | [11] | [17] | [12] | [18] | [13] | [19] | [14]

OC[C@H]1O[C@@H](O[C@H]2[C@H](O)[C@@H](O)[C@H](O)O[C@@H]2CO)[C@H](O)[C@@H](O)[C@@H]1O
not listed: [6] | [15]
inactive: all other assays above

CCCOc1ccc2nc(NC(=O)OC)sc2c1
active: [2] 2.37 µM | [15] 2.66 µM | [16] 10.6 µM | [10] 2.37 µM
inactive: [1] | [4] | [8] | [11] | [12] | [14] | Aromatase (Homo sapiens)

C[C@]12CCC(=O)C[C@@H]1CC[C@@H]1[C@@H]2CC[C@]2(C)C=CC[C@@H]12
inactive: [1] | [2] | [15] | [8] | [11] | [12] | [19] | [14] | Aromatase (Homo sapiens)
active: [18] 8.49 µM [inconclusive] | [13] 11.9 µM

OC[C@H]1OC([S-])[C@H](O)[C@@H](O)[C@@H]1O.[Au+] (some centres not stated)
active: [2] 10.6 µM | [16] 10.6 µM | [10] 7.5 µM
not listed: [3] | [5] | [6] | [7] | [9] | [11] | [17]
inactive: all other assays above

CCCCOC(=O)C(=O)Nc1cccc(-c2nn[nH]n2)c1
not listed: [10] | [11] | [14] | [15] | [16] | [17]
inactive: all other assays above

CCc1ccc(S(=O)(=O)O)cc1
active: [18] 4.77 µM [inconclusive] | [13] 0.298 µM
not listed: [15] | [17]
inactive: all other assays above

Cc1cc(-n2c(=O)[nH]c(=O)n(C)c2=O)ccc1Oc1ccc(S(=O)(=O)C(F)(F)F)cc1
active: [2] 26.6 µM | [15] 26.6 µM | [11] 9.44 µM
inactive: [1] | [8] | [18] | [14] | Aromatase (Homo sapiens)
